This is part of a sample that, as a whole, favours compounds with a hit. Of some 83,000 tested, about 20% had one in any assay.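 Step 1: grow cells in 96-well plates. Step 2: add test compound at a single concentration. Step 3: incubate 48 h. Step 4: record percent growth.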 Unmarked numbers belong to inactive results. Calls of active or inactive are those of the source. The calls were made as follows: active = growth percent below 10; inactive = the rest.

Assay in all cases: NCI-60 one-dose screen, 48 h (100 = growth as untreated, 0 = no growth, -100 = all killed)
What all share (details): 10 µM unless noted

For experiment [1], the system named is SK-MEL-2 melanoma.
Experiment [2] relates to EKVX NSCLC.
The test system of experiment [3] is SN12C renal.
The test system of experiment [4] is UO-31 renal.
The subject of experiment [5] is TK-10 renal.
The test system of experiment [6] is ACHN renal.
For experiment [7], the system named is CAKI-1 renal.
Experiment [8] deals with A498 renal.
For experiment [9], the system named is CCRF-CEM leukemia.
For experiment [10], the system named is MOLT-4 leukemia.
The test system of experiment [11] is SR leukemia.
Experiment [12] concerns RPMI-8226 leukemia.
Experiment [13] has as its system OVCAR-8 ovarian.
In experiment [14] the test system is OVCAR-5 ovarian.
The test system of experiment [15] is OVCAR-4 ovarian.
For experiment [16], the system named is SK-OV-3 ovarian.
The subject of experiment [17] is IGROV1 ovarian.
For experiment [18], the system named is OVCAR-3 ovarian.
The subject of experiment [19] is HS 578T breast.
Experiment [20] deals with NCI/ADR-RES ovarian.

As to `CNC1=CC(=O)c2c(C(=O)OC)c(C)[n+]([O-])c(C)c2C1=O`, the growth in experiment [1] is 70.7%; in experiment [2], 84%; in experiment [3] it was 40%; in experiment [4] it was 90.7%; in [5], 133%; in [6], 74.4%. The growth in [7] was 74.4%; in [8], 103%; in experiment [9], 81.6%; in experiment [10], 95.6%; in experiment [11] it was 95.5%; in [12], 76.1%. Besides, the growth is 35% in experiment [13]; 96.1% in [14]; 26% in experiment [15]; 120% in experiment [16]; 70.2% in [17]; 7.04% (active) in [18]. Further, the growth is 94.1% in experiment [19] and 70.6% in [20].

As for `N#Cc1cncc(-c2ccc3ncnc(Nc4cccc(Cl)c4)c3c2)c1`, the growth in experiment [1] is 90.5%; in [2], 40.7%; in experiment [3] it was 82.9%; in [4], 71%; in experiment [5], 43.9%; in experiment [6], 58.6%. Besides, the growth in experiment [7] was 66.1%; in experiment [8], 33.4%; in experiment [9], 101%; in [10], 87.5%; in experiment [11] it was 74.3%; in experiment [12], 80.3%. Besides, the growth in experiment [13] is 49.1%; in experiment [14] it was 85%; in experiment [15], 41.5%; in experiment [16] it was 53.4%; in experiment [17], 45.1%; in [18] it was 58%. Moreover, the growth is 61.2% in experiment [19] and 72.8% in [20].

As to `c1ccc(CCNc2c3ccccc3nc3ccccc23)cc1`, the growth in experiment [1] is 86.3%; in [2], 36.3%; in experiment [3] it was 33.1%; in experiment [4], 24.2%; in [5] it was 53.2%; in experiment [6], 21.6%. Further, the growth in [7] is 30.3%; in [8], -5.19% (active); in experiment [9], 53.3%; in experiment [10] it was 24.6%; in [11], 20.9%; in [12], 19.5%. The growth in experiment [13] is 38.3%; in [14] it was 53.4%; in experiment [15] it was 35%; in [16] it was 62.6%; in experiment [17] it was 28%; in experiment [18], 71%. The growth in experiment [19] is 73.3%; in [20] it was 33.5%.

For `O=C(/C=C/c1ccccc1)c1ccc(Nc2nc(Nc3ccc(F)cc3)nc(Nc3ccc(Cl)cc3)n2)cc1`, the growth in experiment [1] was 92%; in [2], 79.2%; in experiment [3], 99.6%; in [4] it was 82%; in [5] it was 106%; in [6], 93.1%. In addition, the growth was 87.4% in experiment [7]; 94.5% in experiment [8]; 26.3% in experiment [9]; 83.6% in experiment [10]; 78.2% in experiment [11]; -9.92% (active) in experiment [12]. Also, the growth was 58.4% in experiment [13]; 102% in experiment [14]; 90.8% in [15]; 103% in experiment [16]; 90.8% in experiment [17]; 80.2% in experiment [18]. In addition, the growth is 99.7% in [19] and 76.7% in experiment [20].

In the case of `Cn1ccc(=O)nc1`, the growth in experiment [1] was 12.7%; in [2] it was 130%; in experiment [3], 81.5%; in experiment [4] it was 73.4%; in experiment [5], 94.9%; in experiment [6], -4.04% (active). Further, the growth in [7] is 73.4%; in experiment [8], 98.1%; in experiment [9] it was 86.7%; in experiment [10], 74.6%; in [11], 68.7%; in [12] it was 101%. Besides, the growth in experiment [13] was 78.7%; in [14], 74.5%; in experiment [15], 76.1%; in experiment [16], 93%; in experiment [17], 79%; in experiment [18] it was 115%. The growth in experiment [19] was 132%; in experiment [20], 93.4%.

Take `CNC(=O)c1ccccc1Nc1nc(Nc2cc(OC)c(OC)c(OC)c2)ncc1Br`: the growth in [1] is -77.4% (active); in experiment [2], -10.4% (active); in experiment [3], -40.7% (active); in [4], -17.6% (active); in experiment [5] it was -31.4% (active); in experiment [6] it was 12.5%. Moreover, the growth in [7] is 2.5% (active); in [8], -88.4% (active); in experiment [9] it was 71.3%; in experiment [10], 66.3%; in experiment [11], 6.27% (active); in [12], 41.5%. The growth in [13] is -20.3% (active); in experiment [14] it was 13.3%; in [15] it was -34.5% (active); in [16] it was -77.2% (active); in [17] it was 4.34% (active); in experiment [18] it was -6.51% (active). Besides, the growth in [19] is -3.22% (active); in experiment [20] it was -10.7% (active).

As to `C=C1C(=O)O[C@H]2[C@H]1CC/C(COC(=O)/C=C/C(=O)OC/C1=C/CC[C@@]3(C)O[C@H]3[C@H]3OC(=O)C(=C)[C@@H]3CC1)=C\CC[C@@]1(C)O[C@@H]21`, the growth was 93.4% in [1]; 88.2% in [2]; 4.73% (active) in experiment [3]; -41.7% (active) in experiment [4]; 0.985% (active) in [5]; -13.5% (active) in [6]. Also, the growth in experiment [7] is 63.3%; in experiment [8], 102%; in [9], -12.9% (active); in [10], 7.58% (active); in experiment [11] it was 7.6% (active); in experiment [12] it was -15.2% (active). For the same compound, the growth in [13] was 62.7%; in [14], 88.8%; in experiment [15], 86.2%; in experiment [16], 110%; in [17], 87.6%; in experiment [18] it was -0.457% (active). Moreover, the values for the growth in experiment [19] and in [20] were 90.2% and 96.5%, respectively.

For `CCN1C(=O)N(CC)C2C1NN=c1s/c(=C3\C(=O)N(CC(C)C)c4ccccc43)c(=O)n12` (stereo not given), the growth in experiment [1] is 56%; in experiment [2], 53.7%; in experiment [3], 27.5%; in [4] it was 32.1%; in [5] it was 70.2%; in experiment [6] it was 31%. Besides, the growth is 31.6% in [7]; 9.64% (active) in experiment [8]; 11.6% in [9]; 19.6% in [10]; 17.7% in [11]; 17.5% in experiment [12]. Also, the growth in experiment [13] was 9.28% (active); in experiment [14], 30.3%; in experiment [15] it was 44.6%; in experiment [16] it was 45.1%; in experiment [17], 19%; in experiment [18], 5.65% (active). For the same compound, the growth in experiment [19] was 18%; in [20] it was 5.71% (active).

Values taken from PubChem BioAssay (NCI).
